# Source: PubChem BioAssay (NCATS)
# Where “and” joins values, the source holds several entries; their conditions need not be identical. Equal values may be shown once. Results filed as inconclusive are left out. Calls of active or inactive are those of the source. Unless noted, the call rests on the fitted dose curve; in most records, active means well fitted curve in the direction sought with a large enough effect; inconclusive means small, poorly fitted or top-dose-only effect, or another doubt; inactive means no such curve, though single readings can be large; an effect the other way counts as inactive or inconclusive.
# Key:
# [1] = Cytotoxicity counterscreen for NFkB agonists and antagonists (AID 624476); further: potency means the concentration at half of the fitted maximal effect
# [2] = qHTS Assay for Identification of Small Molecule Agonists for NFkB Signaling Pathway. (AID 624478);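 further: compounds tested together with TNF alpha at its EC50 of 10 pM; 0% is about no effect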
# Summary of the method: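 Cells carrying an NFkB response element-driven beta-lactamase gene are co-treated with compound and 10 pM TNF alpha for 5 h, and reporter activity is then read as 460 and 530 nm fluorescence.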
# [3] = qHTS Assay for Identification of Small Molecule Antagonists for NFkB Signaling Pathway. (AID 624479; calls by dose curve;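 further: pathway stimulated with TNF alpha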; further: potency means the concentration at half of the fitted maximal effect)
# [4] = Cell Proliferation Assay against the TMD8 Cell Line (AID 651645); details: TMD8 DLBCL cell line proliferation/viability; at 46.1 µM (top of the series);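 further: cells exposed to compound for 48 h before reading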
# Summary of the method: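 Cell viability of the ABC DLBCL line TMD8 is measured by CellTiter-Glo luminescence following a 48-hour incubation with compound. Percent activity uses DMSO as 100% and 9.2 uM bortezomib (final) as 0%.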
# [5] = Cell Proliferation Assay against the HBL1 Cell Line (AID 651646); details: HBL1 DLBCL cells; at 46.1 µM (top of the series);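 further: cells exposed to compound for 48 h before reading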
# Summary of the method: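 HBL1 ABC DLBCL cells, 500/well in RPMI with 5% FBS, treated for 48 h at 37C. Viability read by CellTiter-Glo luminescence, normalized to DMSO as 100% and 9.2 uM bortezomib as 0%.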
# [6] = Cell Proliferation Assay against the TMD8 Cell Line (Caspase readout at 8 hrs) (AID 651713); further: potency means the concentration at half of the fitted maximal effect
# Summary of the method: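 Percent activity derived from Caspase-Glo signal, DMSO set to 0% and bortezomib (9.2 uM final) to 100%. TMD8 cells were exposed to compound for 8 h in RPMI with 5% FBS.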
# [7] = target: Tyrosine-protein kinase Yes (Homo sapiens) (UniProt P07947); test: qHTS for small molecule inhibitors of Yes1 kinase: Primary Screen (AID 686947); further: nearly all actives have a fitted effect of over 60% in size; further: potency means the concentration at half of the fitted maximal effect
# Summary of the method: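 ADP-Glo luminescence readout; final 4 nM Yes1, 0.1 mM ATP, 0.3 mg/mL poly(E4Y), Tris pH 7.5, MgCl2, DTT, Brij-35. 20 min compound preincubation, 60 min reaction at RT. Normalized to DMSO wells with and without enzyme.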
# [8] = qHTS for small molecule inhibitors of Yes1 kinase: Counter Assay (AID 686950);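 further: no kinase present so only ADP-Glo detection of a fixed ADP amount is tested; luminescence from ADP-Glo reporting ADP in a fixed ATP and ADP mixture; 0% = DMSO wells with ATP plus ADP and -100% = ATP-only wells without ADP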
# Summary of the method: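 Enzyme-free detection counter-screen: compounds preincubated 20 min in buffer, then 0.08 mM ATP plus 0.02 mM ADP added for 60 min at room temperature; ADP-Glo luminescence. Buffer 50 mM Tris pH 7.5, 10 mM MgCl2, 150 mM NaCl; normalized to ATP+ADP and ATP-only controls.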
# [9] = Cell Proliferation Assay against the TMD8 Cell Line (Caspase readout at 16 hrs) (AID 651712); further: potency means the concentration at half of the fitted maximal effect
# Summary of the method: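 TMD8 cells in RPMI with 5% FBS were treated with compound for 16 h at 37 C, then caspase 3/7 activation was read by Caspase-Glo luminescence. Percent activity was scaled to DMSO (0%) and 9.2 uM bortezomib final (100%).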
# Chain of Tyrosine-protein kinase Yes (Homo sapiens) (P07947 whole entry, looked up): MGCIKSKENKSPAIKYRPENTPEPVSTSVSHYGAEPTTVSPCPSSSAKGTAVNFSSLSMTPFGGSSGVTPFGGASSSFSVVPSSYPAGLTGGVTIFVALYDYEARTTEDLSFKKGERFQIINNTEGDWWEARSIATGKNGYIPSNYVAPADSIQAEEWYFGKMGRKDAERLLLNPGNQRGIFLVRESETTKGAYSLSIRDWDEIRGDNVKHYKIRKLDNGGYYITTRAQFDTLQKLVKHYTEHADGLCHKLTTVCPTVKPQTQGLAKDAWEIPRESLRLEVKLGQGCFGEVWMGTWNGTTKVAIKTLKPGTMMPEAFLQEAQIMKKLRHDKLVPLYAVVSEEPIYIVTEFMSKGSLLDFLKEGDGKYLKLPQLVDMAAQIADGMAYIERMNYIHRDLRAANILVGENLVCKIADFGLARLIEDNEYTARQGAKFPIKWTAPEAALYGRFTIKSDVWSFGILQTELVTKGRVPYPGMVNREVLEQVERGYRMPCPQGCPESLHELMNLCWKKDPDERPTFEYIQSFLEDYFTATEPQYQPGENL
SMILES,Potency [1],outcome [2],Potency [3],viability (% of control) [4],"viability, percent of control [5]",Potency [6],Potency [7],outcome [8],Potency [9]
CN1CC[C@@H](c2c(O)cc(O)c3c(=O)cc(-c4ccccc4Cl)oc23)[C@@H](O)C1,0.132 µM (active),inactive,0.0149 µM (active),-0.0054%,41.8%,0.0743 µM (active),34.5 µM (active),inactive,–
CN1CCC(CNc2ccc3ncc(-c4cccc(OC(F)(F)F)c4)n3n2)CC1,26.4 µM (active),inactive,23.7 µM (active),4.73%,3.91%,23.5 µM (active),–,inactive,–
COc1cc2ncn(-c3cc(OCc4ccccc4C(F)(F)F)c(C(N)=O)s3)c2cc1OC,inactive,inactive,inactive,37.6%,41.7%,inactive,–,inactive,–
CC(C)(C)c1cnc(CSc2cnc(NC(=O)C3CCNCC3)s2)o1,0.166 µM (active),inactive,0.0473 µM (active),3.42%,36.4%,0.0935 µM (active),–,inactive,–
CCC[C@H](NC(=O)C(C#N)=Cc1cccc(Br)n1)c1ccccc1,2.96 µM (active),inactive,2.11 µM (active),3.01%,2.62%,1.87 µM (active),–,inactive,–
CC(NCc1ccc2c(c1)nc(NC(=O)c1ccc(-c3cn[nH]c3)s1)n2CC(C)(C)O)C(C)(C)C (stereo not drawn),0.332 µM (active),inactive,0.0266 µM (active),1.7%,1.76%,0.332 µM (active),–,inactive,–
Cc1[nH]c2ccccc2c1CCNCc1ccc(C=CC(=O)NO)cc1,0.332 µM (active),inactive,–,1.52%,-0.0299%,–,13.7 µM (active),inactive,0.0332 µM (active)
CN(C)CC=CC(=O)Nc1cc2c(Nc3ccc(F)c(Cl)c3)ncnc2cc1O[C@H]1CCOC1,29.6 µM (active),inactive,13.3 µM (active),0.0294%,1.34%,–,–,inactive,–
C[C@@H]1CN(CC(=O)Nc2ccc3c(c2)Cc2cccc(-c4cc(=O)cc(N5CCOCC5)o4)c2S3)C[C@H](C)O1,inactive,inactive,inactive,26.2%,56.7%,23.5 µM (active),inactive,inactive,–
CCOc1cc2ncc(C#N)c(Nc3ccc(F)c(Cl)c3)c2cc1NC(=O)C=CCN(C)C,20.9 µM (active),inactive,11.9 µM (active),-0.0881%,2.39%,16.6 µM (active),–,inactive,–
CC(C)CC(=O)Nc1n[nH]c2c1CN(C(=O)C1CCN(C)CC1)C2(C)C,2.35 µM (active),inactive,0.266 µM (active),4.73%,49.6%,2.35 µM (active),12.2 µM (active),inactive,–
CCCCc1nc2cc(C=CC(=O)NO)ccc2n1CCN(CC)CC,14.8 µM (active),inactive,–,1.77%,1.9%,inactive,inactive,inactive,0.332 µM (active)
COc1cccc2nc(-c3cccs3)nc(NN3C(=O)C=C(C)C3=O)c12,inactive,inactive,0.841 µM (active),3.01%,3.09%,0.166 µM (active),–,inactive,–
CC=C1NC(=O)[C@H]2CSSCCC=C[C@H](CC(=O)N[C@H](C(C)C)C(=O)N2)OC(=O)[C@H](C(C)C)NC1=O,0.0935 µM (active),inactive,inactive,4.33%,3.6%,–,inactive,inactive,–
CCCCN1CCC(CNC(=O)c2c3n(c4ccccc24)CCCO3)CC1,inactive,inactive,inactive,–,93.7%,inactive,–,inactive,inactive
CN1CCN(c2ccc3nc(-c4c(N)c5c(F)cccc5[nH]c4=O)[nH]c3c2)CC1,16.6 µM (active),inactive,0.421 µM (active),-0.299%,0.538%,18.7 µM (active),–,inactive,–
CC1(C)CCC(c2ccc(Cl)cc2)=C(CN2CCN(c3ccc(C(=O)NS(=O)(=O)c4ccc(N[C@H](CCN5CCOCC5)CSc5ccccc5)c(S(=O)(=O)C(F)(F)F)c4)cc3)CC2)C1,4.18 µM (active),inactive,14.9 µM (active),1.35%,3.35%,29.6 µM (active),30.7 µM (active),inactive,–
CC[C@@H]1C(=O)N(C)c2cnc(Nc3ccc(C(=O)NC4CCC(N5CCN(CC6CC6)CC5)CC4)cc3OC)nc2N1C(C)C (stereo partly drawn),13.2 µM (active),inactive,5.3 µM (active),3.58%,4.22%,26.4 µM (active),inactive,inactive,–
Cc1cn(-c2cc(NC(=O)c3ccc(C)c(Nc4nccc(-c5cccnc5)n4)c3)cc(C(F)(F)F)c2)cn1,9.35 µM (active),inactive,2.11 µM (active),17.5%,14.5%,inactive,inactive,inactive,–

SMILES,Potency [1],outcome [2],Potency [3],viability (% of control) [4],"viability, percent of control [5]",Potency [6],Potency [7],outcome [8],Potency [9]
Cc1cccc(C=NNc2cc(N3CCOCC3)nc(OCCc3ccccn3)n2)c1,inactive,inactive,21.1 µM (active),0.274%,0.729%,–,inactive,inactive,–
Cc1cnc(-c2cnc(NCCNc3ccc(C#N)cn3)nc2-c2ccc(Cl)cc2Cl)[nH]1,inactive,inactive,14.9 µM (active),9.76%,22.7%,–,inactive,inactive,–
CC(C)(O)CCc1ccc(OCc2cc(-c3cccc(OC(F)F)c3)c3ncccc3c2)cc1,inactive,inactive,23.7 µM (active),60.9%,7.17%,inactive,–,inactive,–
COc1cc2ncnc(Nc3ccc(F)c(Cl)c3)c2cc1NC(=O)C=CCN1CCCCC1,20.9 µM (active),inactive,16.8 µM (active),-0.755%,0.0432%,23.5 µM (active),0.194 µM (active),inactive,–
COc1ccc(CC2SC(=O)NC2=O)cc1C(=O)NCc1ccc(C(F)(F)F)cc1 (stereo not drawn),inactive,inactive,inactive,71.9%,66%,inactive,inactive,inactive,–
Cc1nc2cnc3ccc(C#Cc4cccnc4)cc3c2n1-c1ccc(C(C)(C)C#N)cc1,inactive,inactive,–,0.22%,0.379%,26.4 µM (active),–,inactive,–
COc1cc2nccc(Oc3ccc(NC(=O)C4(C(=O)Nc5ccc(F)cc5)CC4)cc3)c2cc1OC,–,inactive,16.8 µM (active),18.7%,3.78%,–,1.09 µM (active),inactive,26.4 µM (active)
C=C1C(=CC=C2CCCC3(C)[C@@H]([C@H](C)C=CC=CC(O)(CC)CC)CC[C@@H]23)C[C@@H](O)C[C@@H]1O (stereo partly drawn),23.5 µM (active),–,16.8 µM (active),3.4%,2.25%,–,–,inactive,–
O=C(NCCCNc1nc(Nc2cccc(NC(=O)N3CCCC3)c2)ncc1I)c1cccs1,–,inactive,9.43 µM (active) and 5.3 µM (active),1.52% and 1.4%,26.8% and 21.3%,26.4 µM (active) and 29.6 µM (active),–,inactive,13.2 µM (active) and 5.9 µM (active)
CN1CCN(c2cc(C(=O)Nc3ccc4c(c3)-c3c(c(C(N)=O)nn3-c3ccc(F)cc3)CC4)c(Cl)cn2)CC1,inactive,inactive,–,0.112%,0.345%,33.2 µM (active),inactive,inactive,–
Cc1ccc(C(N)=O)cc1Nc1nccc(-c2cn(C(C)C)c3cnccc23)n1,–,inactive,0.421 µM (active),5.31%,14.4%,14.8 µM (active),–,inactive,2.64 µM (active)
COc1ccc(OC)c(-c2nnc3ccc(-c4ccc(OC)c(O[C@@H]5CCOC5)c4)nn23)c1,inactive,inactive,–,15.1%,42.3%,–,–,inactive,20.9 µM (active)
COCCn1c2c([n+](Cc3cnccn3)c1C)C(=O)c1ccccc1C2=O,0.0118 µM (active),inactive,–,1.68%,1.98%,–,inactive,inactive,inactive
C=CC(=O)Nc1cc2c(Nc3ccc(F)c(Cl)c3)ncnc2cc1C#CC(C)(C)N1CCN(C)CC1,7.43 µM (active),–,4.73 µM (active),-0.868%,0.0807%,5.26 µM (active),0.0972 µM (active),inactive,–
O=c1[nH]nc(Sc2ncc([N+](=O)[O-])s2)n1-c1ccc2c(c1)OCCO2,–,inactive,23.7 µM (active),0.996%,-0.138%,inactive,–,inactive,inactive
NC(=O)c1c(OCc2c(F)cc(Br)cc2F)nsc1NC(=O)NCCCCN1CCCC1,inactive,inactive,–,8.16%,4.14%,–,–,inactive,inactive
Cc1ccc(C(=O)Nc2ccc(CN3CCN(C)CC3)c(C(F)(F)F)c2)cc1C#Cc1cnc2cccnn12,20.9 µM (active),–,2.66 µM (active),1.83%,2.46%,23.5 µM (active),–,inactive,0.662 µM (active)
C=CC(=O)Nc1cc2c(Nc3ccc(F)c(Cl)c3)ncnc2cc1OCCCN1CCOCC1,23.5 µM (active),–,16.8 µM (active),0.581%,0.769%,14.8 µM (active),–,inactive,–
c1ccc2c(CCNc3ccc(Nc4ccncc4)cc3)c[nH]c2c1,inactive,–,10.6 µM (active),3.66%,22.1%,–,inactive,inactive,23.5 µM (active)
